From PubChem BioAssay (EPA / NIEHS) come the findings set out here.

Broadly, the AC50 is the concentration giving half of the maximal activity seen.

Results filed as inconclusive are left out. Active and inactive are the calls of the source. Rule for the calls, unless noted: active = hit-call score of the fitted dose curve at least 0.9, where 1 is the maximum; inactive = score below 0.9.

A short description of assay [1]: ATG_PPRE_CIS: Attagene CIS-FACTORIAL HepG2 Assay for human Peroxisome Proliferator-activated Response Element (PPRE) (AID 2282958). Conditions: HepG2 PPRE cis-element reporter, Attagene transcription factor profiling; actives raise or lower the signal. An outline of the steps:
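Measured endpoint: PPRE-controlled reporter mRNA, detected by RT-PCR and capillary electrophoresis fluorescence, from transiently transfected HepG2 cells 24 h after dosing. Curves fitted in both directions using DMSO baseline.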

The target of assay [2] is human Phosphodiesterase 10 (PDE10), PDE10A (gene 10846) (UniProt Q9Y233). Briefly: NVS_ENZ_hPDE10: NovaScreen (NVS) Enzymatic Assay for human Phosphodiesterase 10 (PDE10) (AID 2283195; active = hit-call score of the fitted dose curve at least 0.9, where 1 is the maximum). The method in brief:
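Fluorescence/mobility-shift readout of PDE10A enzyme activity, taken 1 h post-dosing. Primary screen in duplicate at 25 uM; actives (e.g. ≥30% inhibition) retested as singleton concentration-response, top concentration 50 uM.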

Read-out in assay [3]: Collagen I, COL1A1 (gene 1277)
As to the kind of experiment: BSK_MyoF_CollagenI: BioMAP Diversity Plus: MyoF Assay for Collagen I Biomarker Activity (AID 2284238). Conditions: primary human lung fibroblasts. The method in brief: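 Multiplexed primary human lung fibroblast system; Collagen I measured by ELISA at 24 h post-dose. Increases are referenced to DMSO.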

Read-out in assay [4]: Collagen III, COL3A1 (gene 1281)
Briefly: BSK_MyoF_CollagenIII: BioMAP Diversity Plus: MyoF Assay for Collagen III Biomarker Activity (AID 2284239). Conditions: primary human lung fibroblasts. The method in brief:
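Compounds are added to primary human lung fibroblasts and left for 24 hours. Collagen III is then quantified by ELISA. Analysis takes DMSO as baseline and fits increases in signal.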

Read-out in assay [5]: Interleukin 17F (IL17F), IL17F (gene 112744)
Briefly: BSK_BT_xIL17F: BioMAP Diversity Plus: BT Assay for Interleukin 17F (IL17F) Biomarker Activity (AID 2284243). The following applies: primary human B cells with PBMC. An outline of the steps:
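Measures secreted IL-17F from a human B cell plus PBMC co-culture at 24 h post-dose by Luminex xMAP, with DMSO defining baseline activity.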

Read-out in assay [6]: Actin alpha 1 (ACTA1), ACTA1 (gene 58)
As to the kind of experiment: BSK_MyoF_ACTA1: BioMAP Diversity Plus: MyoF Assay for Actin alpha 1 (ACTA1) Biomarker Activity (AID 2284244). The following applies: primary human lung fibroblasts. The method in brief: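 Lung fibroblasts, human primary, 24 h compound exposure → a-SMA ELISA. Positive-direction fit vs DMSO control.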

Read-out in assay [7]: Interleukin 2 (IL2), IL2 (gene 3558)
As to the kind of experiment: BSK_BT_xIL2: BioMAP Diversity Plus: BT Assay for Interleukin 2 (IL2) Biomarker Activity (AID 2284245). Conditions: primary human B cells with PBMC. The method in brief:
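B cell + PBMC co-culture (human primary), compound added, 24 h incubation; secreted IL-2 measured multiplexed on Luminex xMAP; gain-of-signal fit vs DMSO.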

Read-out in assay [8]: Basic fibroblast growth factor (bFGF), FGF2 (gene 2247)
Briefly: BSK_MyoF_bFGF: BioMAP Diversity Plus: MyoF Assay for Basic fibroblast growth factor (bFGF) Biomarker Activity (AID 2284246). The following applies: primary human lung fibroblasts. An outline of the steps: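 ELISA-measured bFGF level serves as the read-out, taken 24 h after chemical dosing of human lung fibroblasts. Values represent signal gain over the DMSO negative control.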

Read-out in assay [9]: Plasminogen activator inhibitor-1 (PAI1), SERPINE1 (gene 5054)
Briefly: BSK_MyoF_PAI1: BioMAP Diversity Plus: MyoF Assay for Plasminogen activator inhibitor-1 (PAI1) Biomarker Activity (AID 2284256).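 Note: PAI-1 protein level measured by ELISA in fibroblast cultures; PAI-1 read 24 h after compound addition.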 The following applies: primary human lung fibroblasts. The method in brief:
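Activity reflects increased PAI-1, determined by ELISA and compared with DMSO, in human lung fibroblasts treated for 24 h.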

Read-out in assay [10]: Interleukin-8 (IL8), CXCL8 (gene 3576)
As to the kind of experiment: BSK_MyoF_IL8: BioMAP Diversity Plus: MyoF Assay for Interleukin-8 (IL8) Biomarker Activity (AID 2284261). The following applies: primary human lung fibroblasts. The method in brief:
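In this multiplexed primary-cell system, fibroblasts from human lung are treated with chemicals, and IL-8 is detected by ELISA at 24 h, with DMSO serving as the negative reference.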

Read-out in another assay: Decorin, DCN (gene 1634)
Briefly: BSK_MyoF_Decorin: BioMAP Diversity Plus: MyoF Assay for Decorin Biomarker Activity (AID 2284265). Conditions: primary human lung fibroblasts. An outline of the steps:
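Lung fibroblast cultures, 24 h chemical exposure. Decorin by ELISA, positive fitting direction, DMSO baseline.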

Assay [11] can be described thus: BSK_MyoF_SRB: Viability Assessment in the BioMAP Diversity Plus: MyoF Assay (AID 2284267).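 Note: total protein by SRB absorbance in parallel cultures as cytotoxicity measure.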 Conditions: primary human lung fibroblasts. The method in brief: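 Read-out is SRB absorbance at 560 nm, reflecting total protein in parallel lung fibroblast cultures harvested 24 h after compound addition. Cells were TCA-fixed (10%) and stained with 0.1% SRB; activity is referenced to DMSO.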

Read-out in assay [12]: TIMP metallopeptidase inhibitor 1 (TIMP1), TIMP1 (gene 7076)
Briefly: BSK_MyoF_TIMP1: BioMAP Diversity Plus: MyoF Assay for TIMP metallopeptidase inhibitor 1 (TIMP1) Biomarker Activity (AID 2284269). Conditions: primary human lung fibroblasts. The method in brief: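 TIMP-1 levels were determined by ELISA in human lung fibroblasts treated for 24 h. DMSO served as negative control and baseline for upward curve fitting.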

Assay [13] is described as follows: CCTE_Padilla_ZF_Score.General: CCTE's 144 Hour Post-fertilization zebrafish Assay Score for General Malformation, Padilla Lab (AID 2284411). An outline of the steps: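 Wild-type zebrafish embryos were plated singly at 6-8 hpf in 10% Hanks' and exposed in sealed wells at 26C until rinsed on 5 dpf. At 6 dpf two blinded assessors scored mortality, hatching and malformations by stereomicroscopy; gain-of-signal versus DMSO.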

Assay [14] concerns the target Estrogen receptor (Homo sapiens) (UniProt P03372). As to the kind of experiment: ATG_ERa_TRANS: Attagene TRANS-FACTORIAL HepG2 Assay for human Estrogen Receptor alpha (ERa) (AID 2282970; active = hit-call score of the fitted dose curve at least 0.9, where 1 is the maximum). The following applies: HepG2 Attagene TRANS ERa GAL4 reporter, mRNA. The method in brief:
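Transactivation via ERa-Gal4 chimera in HepG2; 24 hour incubation; reporter mRNA detected by fluorescence RT-PCR and capillary electrophoresis.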

Assay [15] concerns the target Retinoic acid receptor alpha (Homo sapiens) (UniProt P10276). As to the kind of experiment: ATG_RARa_TRANS: Attagene TRANS-FACTORIAL HepG2 Assay for human Retinoic Acid Receptor alpha (RARa) (AID 2283005; active = hit-call score of the fitted dose curve at least 0.9, where 1 is the maximum). An outline of the steps:
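HepG2 cells transiently transfected with multiple reporter units expressing chimeric RARα-GAL4 fusion, with GAL4-UAS-driven reporters. After 24 h compound exposure, reporter mRNA induction quantified by RT-PCR and capillary electrophoresis with fluorescent labeling; gain-of-signal fitted relative to DMSO control.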

For assay [16], the target named is Bile acid receptor (Homo sapiens) (UniProt Q96RI1). Briefly: OT_FXR_FXRSRC1_1440: Odyssey Thera (OT) 24-hour HEK293T Protein-Complementation Assay for Farnesoid X receptor/SRC-1 Co-activator (AID 2283384; active = hit-call score of the fitted dose curve at least 0.9, where 1 is the maximum). The method in brief:
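Compounds are applied to human kidney HEK293T cells expressing bait and prey fused to reporter protein fragments; after 24 h, reconstituted reporter fluorescence is measured. Activity is fitted as signal gain over DMSO.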

The subject of another assay is SERPINA7 (gene 6906). Briefly: CCTE_GLTED_hTBG: CCTE's human Thyroxine-binding Globulin (TBG) Inhibition Assay, Great Lakes Toxicology and Ecology Division (GLTED) Lab (AID 2284343; active = hit-call score of the fitted dose curve at least 0.9, where 1 is the maximum;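 note: active chemicals lower fluorescence versus DMSO baseline by displacing probe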). The method in brief: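 hTBG + test chem, 2 h; ANSA probe displacement; fluorescence readout ex380/em475; DMSO = neg ctrl/baseline; cell-free.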
In another assay the test system is TTR (gene 7276). Briefly: CCTE_GLTED_hTTR_0.125uM: CCTE's human Transthyretin (hTTR) Inhibition Assay, with 0.125uM TTR, Great Lakes Toxicology and Ecology Division (GLTED) Lab (AID 2284431).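 Note: hits lower the fluorescence signal relative to DMSO baseline.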 The method in brief:
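Probe-displacement format: chemicals competing for the T4 site release ANSA from 0.125uM TTR during a 2 h incubation, measured by fluorescence at 380 excitation and 475 emission.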

Assay [17] can be described thus: CCTE_Deisenroth_AIME_384WELL_CTox_Active: Cytotoxicity Assessment (CTOX) in CCTE's 384-well Estrogen Receptor Transactivation Assay with AIME metabolic competence (metabolism positive), Deisenroth Lab (AID 2284037; active = hit-call score of the fitted dose curve at least 0.9, where 1 is the maximum;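 note: chemicals first conditioned 2 h by alginate-bound induced rat liver S9 before cells; activity means signal loss indicating cell death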). An outline of the steps: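 VM7Luc4E2 breast cells received medium pre-incubated 2 h with chemical over alginate microspheres holding induced male Sprague Dawley rat liver S9; viability read 24 h later by protease-substrate fluorescence. Loss of signal, bidirectional fit, 0.002–200 uM.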

Bile acid receptor (Homo sapiens), sequence (Q96RI1 whole entry, looked up, the tested form may be a part): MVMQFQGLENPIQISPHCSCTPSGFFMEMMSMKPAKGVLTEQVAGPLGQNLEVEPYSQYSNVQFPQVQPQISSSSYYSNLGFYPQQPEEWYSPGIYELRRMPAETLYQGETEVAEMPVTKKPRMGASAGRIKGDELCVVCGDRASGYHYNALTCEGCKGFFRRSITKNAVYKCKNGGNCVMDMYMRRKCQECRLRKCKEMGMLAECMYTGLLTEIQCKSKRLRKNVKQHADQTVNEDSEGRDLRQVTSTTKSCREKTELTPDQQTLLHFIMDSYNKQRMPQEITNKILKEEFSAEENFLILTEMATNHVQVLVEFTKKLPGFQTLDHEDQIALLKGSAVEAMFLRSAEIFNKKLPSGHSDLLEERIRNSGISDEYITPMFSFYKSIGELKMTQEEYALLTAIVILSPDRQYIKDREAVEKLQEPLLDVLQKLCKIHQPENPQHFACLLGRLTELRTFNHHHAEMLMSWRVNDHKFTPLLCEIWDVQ
Retinoic acid receptor alpha (Homo sapiens), sequence (P10276 whole entry, looked up, the tested form may be a part): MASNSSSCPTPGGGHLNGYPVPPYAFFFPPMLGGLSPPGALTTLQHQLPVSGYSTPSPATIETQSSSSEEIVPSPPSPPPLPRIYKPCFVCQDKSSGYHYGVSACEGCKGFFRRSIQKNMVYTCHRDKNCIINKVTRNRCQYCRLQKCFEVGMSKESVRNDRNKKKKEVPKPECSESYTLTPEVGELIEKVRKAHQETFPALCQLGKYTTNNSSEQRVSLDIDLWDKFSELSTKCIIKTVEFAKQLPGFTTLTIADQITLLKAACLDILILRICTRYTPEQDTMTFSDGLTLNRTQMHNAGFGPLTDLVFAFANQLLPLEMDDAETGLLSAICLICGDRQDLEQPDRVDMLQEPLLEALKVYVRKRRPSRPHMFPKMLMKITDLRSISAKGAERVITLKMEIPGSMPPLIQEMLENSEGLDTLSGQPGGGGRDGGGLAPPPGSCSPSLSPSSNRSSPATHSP
human Phosphodiesterase 10 (PDE10), PDE10A (gene 10846), sequence (Q9Y233 whole entry, looked up): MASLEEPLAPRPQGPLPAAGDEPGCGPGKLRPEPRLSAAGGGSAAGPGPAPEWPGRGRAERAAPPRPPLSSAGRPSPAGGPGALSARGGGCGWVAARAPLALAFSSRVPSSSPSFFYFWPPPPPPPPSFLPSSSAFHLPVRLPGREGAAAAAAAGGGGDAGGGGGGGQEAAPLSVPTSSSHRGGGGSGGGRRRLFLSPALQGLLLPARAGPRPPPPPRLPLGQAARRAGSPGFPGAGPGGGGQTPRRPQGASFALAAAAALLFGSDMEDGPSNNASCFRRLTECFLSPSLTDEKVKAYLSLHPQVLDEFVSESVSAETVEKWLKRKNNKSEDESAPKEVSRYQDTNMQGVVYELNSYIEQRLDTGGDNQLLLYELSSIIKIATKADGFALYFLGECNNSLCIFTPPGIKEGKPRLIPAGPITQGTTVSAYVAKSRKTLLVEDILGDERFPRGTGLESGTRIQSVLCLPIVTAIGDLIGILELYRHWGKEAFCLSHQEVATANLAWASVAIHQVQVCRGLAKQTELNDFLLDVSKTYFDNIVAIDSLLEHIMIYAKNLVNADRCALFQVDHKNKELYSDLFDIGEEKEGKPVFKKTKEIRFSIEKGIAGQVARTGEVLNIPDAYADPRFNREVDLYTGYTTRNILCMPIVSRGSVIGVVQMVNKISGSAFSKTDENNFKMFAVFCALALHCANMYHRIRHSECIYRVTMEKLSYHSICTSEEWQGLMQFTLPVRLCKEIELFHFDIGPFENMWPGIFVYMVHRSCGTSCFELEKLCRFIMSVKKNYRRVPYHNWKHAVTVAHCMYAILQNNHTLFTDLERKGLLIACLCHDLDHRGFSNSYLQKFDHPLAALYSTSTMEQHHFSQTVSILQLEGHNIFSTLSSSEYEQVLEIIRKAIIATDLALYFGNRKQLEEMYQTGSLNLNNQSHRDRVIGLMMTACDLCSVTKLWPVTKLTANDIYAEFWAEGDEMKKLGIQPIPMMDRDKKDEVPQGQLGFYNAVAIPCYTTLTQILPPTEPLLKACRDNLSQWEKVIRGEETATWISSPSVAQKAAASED
Estrogen receptor (Homo sapiens), sequence (P03372 whole entry, looked up, the tested form may be a part): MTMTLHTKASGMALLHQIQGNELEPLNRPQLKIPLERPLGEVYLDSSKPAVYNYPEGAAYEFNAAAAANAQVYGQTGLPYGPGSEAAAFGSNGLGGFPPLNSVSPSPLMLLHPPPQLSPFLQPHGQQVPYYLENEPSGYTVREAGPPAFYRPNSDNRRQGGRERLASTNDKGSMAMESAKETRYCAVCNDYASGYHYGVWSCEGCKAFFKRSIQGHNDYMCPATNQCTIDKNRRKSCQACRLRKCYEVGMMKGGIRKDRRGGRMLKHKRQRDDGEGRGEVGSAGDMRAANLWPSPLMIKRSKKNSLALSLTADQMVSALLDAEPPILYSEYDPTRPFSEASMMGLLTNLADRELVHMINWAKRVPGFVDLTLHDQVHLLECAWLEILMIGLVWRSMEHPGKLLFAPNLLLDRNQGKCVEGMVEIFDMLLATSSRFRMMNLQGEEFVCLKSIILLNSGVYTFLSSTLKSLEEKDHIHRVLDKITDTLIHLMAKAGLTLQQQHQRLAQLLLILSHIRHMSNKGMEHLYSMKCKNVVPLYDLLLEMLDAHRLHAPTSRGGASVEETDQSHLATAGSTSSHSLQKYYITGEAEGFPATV

On to `CC(C)CC(=O)CC(C)CC(C)C` (stereo unspecified), for which the result in assay [1], in assay [2], in assay [3], in assay [4], in assay [5] and in assay [6] was inactive. The outcome in assay [7] is “inactive”; in assay [8] it was “inactive”; in [9] it was “inactive”; in [10], “inactive”; with Decorin, DCN (gene 1634), “inactive”; in [11] it was “inactive”. For the same compound, the result in assay [12] and in assay [13] was inactive.
Turning to `CCCCCCC1CCC(=O)O1` (stereo unspecified), the outcome in assay [1], in assay [14] and in assay [15] was inactive.
For `Sc1nc2ccccc2s1`, the compound was classed as inactive in [16], in [3], in [4], in assay [5], in assay [6] and in assay [7]. For the same compound, the outcome in assay [8] was “inactive”; in assay [9], “inactive”; in assay [10] it was “inactive”; in the assay with Decorin, DCN (gene 1634), “inactive”; in [11] it was “inactive”; in [12], “inactive”. Further, the AC50 in the assay on SERPINA7 (gene 6906) is 50 µM (active); in assay [13], 5.5 µM (active); in the assay with TTR (gene 7276), 9.1 µM (active).
Turning to `CCCCCCC(O)CCCCCCCCCCC(=O)OC` (stereo unspecified), the outcome in [15], in assay [3], in assay [4], in assay [5], in assay [6] and in [7] was inactive. For the same compound, the outcome in assay [8] was “inactive”; in [9], “inactive”; in [10] it was “inactive”; in the assay with Decorin, DCN (gene 1634) it was “inactive”; in assay [11] it was “inactive”; in assay [12], “inactive”.
`CC(C)CC(=O)CC(C)C`: the outcome in assay [17] was inactive.
On to `COC(=O)[C@]1(C)CCC[C@@]2(C)[C@H]1CC=C1C=C(C(C)C)CC[C@@H]12`, for which the AC50 in assay [16] was 12.8 µM (active).
As to `COCCCN`, in [1], the outcome was inactive.
Regarding `CCC(C)=NO`, in [17], the result was inactive.
`O=C(c1ccccc1)c1ccccc1O`: the values for the half-maximal activity concentration (AC50) with SERPINA7 (gene 6906) and in the assay with TTR (gene 7276) were 17.9 µM (active) and 1.05 µM (active), respectively.
For `O=C(C(=O)c1ccccc1)c1ccccc1`, the result in assay [3], in [4], in [5], in assay [6], in [7] and in [8] was inactive. For the same compound, the outcome in [9] is “inactive”; in assay [10], “inactive”; with Decorin, DCN (gene 1634), “inactive”; in [11], “inactive”; in assay [12] it was “inactive”.
